Records with an inconclusive call do not appear. Active and inactive are the calls of the source. The calls were made as follows: active = hit-call score of the fitted dose curve at least 0.9, where 1 is the maximum; inconclusive = response in the unintended direction; inactive = score below 0.9.
Assays:
[1] = ATG_XTT_Cytotoxicity: Cytotoxicity Assessment in the Attagene TRANS-FACTORIAL HepG2 Assay (AID 2283584)
Method in brief: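 24 h chemical exposure of reporter-transfected HepG2; XTT signal loss vs DMSO indicates cytotoxicity.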

[2] = biological target: Cellular tumor antigen p53 (Homo sapiens) (UniProt P04637); assay: TOX21_p53_BLA_p3_ratio: Tox21 HCT-116 p53 Agonism Beta-lactamase Assay, Ratio, Phase 3 (AID 2283596)
Sequence of Cellular tumor antigen p53 (Homo sapiens) (P04637 whole entry, looked up): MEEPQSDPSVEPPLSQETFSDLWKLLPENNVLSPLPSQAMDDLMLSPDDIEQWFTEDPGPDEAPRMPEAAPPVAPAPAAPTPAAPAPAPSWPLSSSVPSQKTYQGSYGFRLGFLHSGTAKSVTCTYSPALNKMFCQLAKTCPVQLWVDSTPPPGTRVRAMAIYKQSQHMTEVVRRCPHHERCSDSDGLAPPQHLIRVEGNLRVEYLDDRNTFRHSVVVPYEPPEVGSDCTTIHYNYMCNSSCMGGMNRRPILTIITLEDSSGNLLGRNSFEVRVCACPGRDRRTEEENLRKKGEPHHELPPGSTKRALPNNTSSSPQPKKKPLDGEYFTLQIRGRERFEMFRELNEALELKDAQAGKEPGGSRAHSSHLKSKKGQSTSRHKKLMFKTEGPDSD
Method in brief: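 HCT116 p53-bla cells (4000/well) given compound in DMSO (217-fold dilution) after 5 h, incubated 16 h at 37C. CCF4-AM substrate 2 h at room temperature; 460/530 nm emission ratio, gain fitted against DMSO.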

[3] = TOX21_p53_BLA_p4_viability: Viability Assessment in the Tox21 HCT-116 p53 Agonism Beta-lactamase Assay, Phase 4 (AID 2283597);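 also: hits lower the luminescence signal meaning cytotoxicity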
Method in brief: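 Luminescent ATP readout (CellTiter-Glo, 30 min, room temperature) in the same wells as the p53 bla ratio. HCT116 cells were treated for 16 h at 37C with DMSO-dissolved compounds.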

[4] = biological target: Cellular tumor antigen p53 (Homo sapiens) (UniProt P04637); assay: TOX21_p53_BLA_p4_ratio: Tox21 HCT-116 p53 Agonism Beta-lactamase Assay, Ratio, Phase 4 (AID 2283601)
Method in brief: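 HCT-116 p53 beta-lactamase reporter cells (4000/well) preincubated 5 h, then compound (217-fold dilution of DMSO stock) for 16 h at 37C. CCF4-AM substrate added 2 h at room temperature; 460/530 nm emission ratio fitted upward versus DMSO.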

[5] = TOX21_p53_BLA_p3_viability: Viability Assessment in the Tox21 HCT-116 p53 Agonism Beta-lactamase Assay, Phase 3 (AID 2283593);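 also: cells exposed to compound for 16 h before reading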
Method in brief: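 HCT116 cells, 4000/well, dosed 5 h after plating by pin transfer (217-fold dilution from DMSO stock) and incubated 16 h at 37C, 5% CO2. Viability read as ATP luminescence with CellTiter-Glo after 30 min at room temperature.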

[6] = TOX21_p53_BLA_p2_viability: Viability Assessment in the Tox21 HCT-116 p53 Agonism Beta-lactamase Assay, Phase 2 (AID 2283591);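 also: compound exposure lasted 16 h at 37 °C; actives lower the ATP signal meaning cytotoxicity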
Method in brief: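 HCT116 p53-bla cells, 4000/well, dosed after 5 h plating (217-fold dilution of DMSO stocks) and incubated 16 h at 37C. Viability taken as cellular ATP by CellTiter-Glo luminescence after 30 min RT; signal loss marks cytotoxicity.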

[7] = biological target: Cellular tumor antigen p53 (Homo sapiens) (UniProt P04637); assay: TOX21_p53_BLA_p2_ratio: Tox21 HCT-116 p53 Agonism Beta-lactamase Assay, Ratio, Phase 2 (AID 2283592)
Method in brief: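 Human colon HCT116 cells with an inducible p53 beta-lactamase reporter are exposed to test chemicals for 16 h at 37C. Reporter induction is read as the 460/530 nm emission ratio after CCF4-AM loading, normalized to DMSO.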

[8] = biological target: Cellular tumor antigen p53 (Homo sapiens) (UniProt P04637); assay: TOX21_p53_BLA_p5_ratio: Tox21 HCT-116 p53 Agonism Beta-lactamase Assay, Ratio, Phase 5 (AID 2283599)
Method in brief: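 HCT-116 p53-bla cells (4000/well) plated 5 h, dosed with compound (217-fold DMSO dilution) for 16 h at 37 C; CCF4-AM substrate 2 h at room temperature. Activity is the 460/530 nm emission ratio (405 nm excitation), fitted in gain-of-signal direction versus DMSO.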

[9] = TOX21_p53_BLA_p5_viability: Viability Assessment in the Tox21 HCT-116 p53 Agonism Beta-lactamase Assay, Phase 5 (AID 2283600)
Method in brief: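 Seeded cells (4000/well) settle 5 h before compound addition. Plates then incubate 16 h at 37C, receive FRET substrate for 2 h, and finally CellTiter-Glo, with luminescence measured after a 30 min room-temperature incubation.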

Measured: AC50

CCCC(C)C(=O)OCC (stereo not drawn)
inactive: [1] | [2] | [3] | [4]

CCCCCCCCCCCC(C)=O
inactive: [1] | [5] | [4]

CCc1cccc(C)c1N
not listed: [1]
inactive: all other assays above

CCN1CCCC1=O
not listed: [1] | [3]
inactive: all other assays above

O=C(O)CCCC(=O)O
not listed: [1] | [3] | [6]
inactive: all other assays above

CCC(C)C(=O)OCCc1ccccc1 (stereo not drawn)
inactive: [7] | [2] | [8] | [9]

C[Si]1(C)O[Si](C)(C)O[Si](C)(C)O[Si](C)(C)O[Si](C)(C)O1
inactive: [7] | [9] | [4]

C=CC(=O)OCCCCCCCCCC
not listed: [1] | [3] | [6]
inactive: all other assays above

CC(=O)CCC=C(C)C
not listed: [1] | [3] | [9]
inactive: all other assays above

CCN1CN(CC)CN(CC)C1
inactive: [3]

CC1=CCC2CC1C2(C)C (stereo not drawn)
inactive: [6] | [5] | [3]

CCOC(=O)c1ccccc1C
not listed: [1] | [2]
inactive: all other assays above

C=CC(C)(O)CC/C=C(\C)CC (stereo not drawn)
inactive: [2] | [3] | [8]

COC(=O)CC(C)CCC=C(C)C (stereo not drawn)
not listed: [1] | [4] | [6]
inactive: all other assays above

CCCC(CC)c1ccccc1 (stereo not drawn)
inactive: [6] | [7] | [5] | [3]

CC1=CC(C)C(C=O)CC1 (stereo not drawn)
inactive: [7] | [2] | [8] | [4]

CC(=O)C(C)C
inactive: [6] | [2] | [8] | [9] | [4]

O=c1c(O)c(-c2ccc(O)cc2O)oc2cc(O)cc(O)c12
inactive: [6] | [5]

CCC1COC(=O)O1 (stereo not drawn)
inactive: [7] | [5] | [2] | [8] | [4]

OCCCc1ccccc1
not listed: [1] | [3] | [9]
inactive: all other assays above

CC(C)=CCl
not listed: [1] | [7] | [8]
inactive: all other assays above

CCCCCCCCCCCCCCCCCCOS(=O)(=O)O
active: [5] 66.9 µM | [2] 86.5 µM
not listed: [1] | [7]
inactive: all other assays above

NC(=O)Nc1ccccc1
inactive: [6] | [2] | [3] | [8] | [4]

COCC(=O)O
not listed: [1] | [2] | [8]
inactive: all other assays above

CC(=O)OC/C=C(/C)CCC=C(C)C
inactive: [7] | [2] | [3] | [8] | [4]

CCCCc1ccc(Cl)cc1
inactive: [2] | [3] | [9] | [4]

CN(C)Cc1cc(CN(C)C)c(O)c(CN(C)C)c1
not listed: [1] | [6] | [9]
inactive: all other assays above

Nc1ncnc2nc[nH]c12
inactive: [7] | [5] | [2] | [8] | [4]

Cc1ccccc1CCO
inactive: [6] | [5] | [2] | [8] | [4]

C=CC(=O)OCCCCCCCC(C)C
not listed: [1] | [6] | [8]
inactive: all other assays above

CC(C)COC(=O)CC(C(=O)OCC(C)C)S(=O)(=O)O (stereo not drawn)
not listed: [1] | [2] | [9]
inactive: all other assays above

C=C(C)C(=O)OCCCCCCCCCCCC
not listed: [1] | [5]
inactive: all other assays above

Cc1cc(C)n(CO)n1
not listed: [1] | [3] | [7]
inactive: all other assays above

COC(=O)c1ccccc1C
inactive: [5] | [2] | [9] | [4]

CC(C)c1cc(C(C)C)cc(C(C)C)c1
inactive: [6] | [2] | [3] | [4]

CCCC1CCCC(=O)O1 (stereo not drawn)
not listed: [1] | [3] | [7]
inactive: all other assays above

CCCCCCOC(=O)CCCCC(=O)OCCCCCC
inactive: [6] | [7] | [5] | [3]

C=C(C)C1CC=C(C)CC1 (stereo not drawn)
not listed: [1] | [7]
inactive: all other assays above

Cc1cccc(C(C)(C)C)c1O
not listed: [1] | [5]
inactive: all other assays above

CCCCCC(=O)OCC
inactive: [5] | [8]

CC12CCC(CC1)C(C)(C)O2
not listed: [1] | [3] | [9]
inactive: all other assays above

C=C[Si](OCCOC)(OCCOC)OCCOC
not listed: [1] | [4] | [7]
inactive: all other assays above

CCCCOCC(C)O (stereo not drawn)
inactive: [6] | [7] | [2] | [8] | [9]

Reference: PubChem BioAssay (EPA / NIEHS)
